# Calls of active or inactive are those of the source. Rule for the calls: active = hit-call score of the fitted dose curve at least 0.9, where 1 is the maximum; inactive = score below 0.9.
# Assay: APR_HepG2_StressKinase_24hr: Apredica 24-hour HepG2 Assay for Stress Kinase (AID 2282922)
# Conditions: HepG2 stress kinase (phospho-c-Jun) imaging, actives raise or lower the signal
# Method in brief: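 HepG2 cells exposed 24 hr to compound at 0.39–200 uM (10 concentrations, duplicate), 0.5% v/v DMSO final. Fixed in 3.7% formaldehyde, permeabilized with Triton X-100, immunolabeled for phospho-c-Jun with Hoechst 33342; HCS fluorescence imaging, bidirectional fit versus DMSO.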
row,SMILES,outcome
1,N#CN=C1SCCN1Cc1ccc(Cl)nc1,inactive
2,CCCC(=NOCC)C1=C(O)CC(CC(C)SCC)CC1=O (stereo unspecified),inactive
3,CC1(C)CCC(=Cc2ccc(Cl)cc2)C1(O)Cn1cncn1 (stereo unspecified),inactive
4,Cc1cc(C)nc(Nc2ccccc2)n1,inactive
5,CCOc1nc(C(Cl)(Cl)Cl)ns1,inactive
6,CC(C)Nc1nc(Cl)nc(NC(C)C)n1,inactive
7,O=c1n(Cl)c(=O)n(Cl)c(=O)n1Cl,inactive
8,CCCN(CC)CC1COC2(CCC(C(C)(C)C)CC2)O1 (stereo unspecified),inactive
9,Cc1nc(N(C)C)nc(OC(=O)N(C)C)c1C,inactive
10,Clc1nc(Cl)nc(Nc2ccccc2Cl)n1,inactive
11,CS(=O)(=O)c1ccc(C(=O)C2C(=O)CCCC2=O)c([N+](=O)[O-])c1,inactive
12,Nc1c(Cl)c(F)nc(OCC(=O)O)c1Cl,inactive
13,CCN(CC)c1nc(C)cc(OP(=S)(OC)OC)n1,inactive
14,CCCCC(O)(Cn1cncn1)c1ccc(Cl)cc1Cl (stereo unspecified),inactive
15,COc1ccc(-c2ccccc2)cc1NNC(=O)OC(C)C,inactive
16,CSC(=O)c1c(C(F)F)nc(C(F)(F)F)c(C(=O)SC)c1CC(C)C,inactive
17,CCOC(=O)C(C)OC(=O)c1cc(Oc2ccc(C(F)(F)F)cc2Cl)ccc1[N+](=O)[O-] (stereo unspecified),inactive
18,O=P(O)(O)CCCl,inactive

row,SMILES,outcome
1,COCC(C)N(C(=O)CCl)c1c(C)csc1C (stereo unspecified),inactive
2,COC(=O)c1c(C(F)F)nc(C(F)(F)F)c(C2=NCCS2)c1CC(C)C,inactive
3,CCN(CC)C(=O)C(C)Oc1cccc2ccccc12 (stereo unspecified),inactive
4,CNC(=O)N(C)c1nnc(C(C)(C)C)s1,inactive
5,CCOP(=O)(OCC)Oc1nc(Cl)c(Cl)cc1Cl,inactive
6,CC(C)C1(C)N=C(c2ncccc2C(=O)O)NC1=O (stereo unspecified),inactive
7,CC(C)N1C(=O)c2ccccc2NS1(=O)=O,inactive
8,COC(=O)NC(=S)Nc1ccccc1NC(=S)NC(=O)OC,inactive
9,CC(C)(C)C(=O)C(Oc1ccc(Cl)cc1)n1cncn1 (stereo unspecified),inactive
10,CCC(C)n1c(=O)[nH]c(C)c(Br)c1=O (stereo unspecified),inactive
11,CCNP(=S)(OC)O/C(C)=C/C(=O)OC(C)C (stereo unspecified),inactive
12,CC(C)NC(=O)N1CC(=O)N(c2cc(Cl)cc(Cl)c2)C1=O,inactive
13,CCCCOCN(C(=O)CCl)c1c(CC)cccc1CC,inactive
14,O=C(O)c1c(Cl)ccc2cc(Cl)cnc12,inactive
15,CO/N=C(/C1=NOCCO1)c1ccccc1Oc1ncnc(Oc2ccccc2Cl)c1F,inactive
16,CC1(C)C(C=C(Cl)Cl)C1C(=O)OC(C#N)c1cccc(Oc2ccccc2)c1 (stereo unspecified),inactive
17,Nc1c(Cl)c(Cl)nc(C(=O)O)c1Cl,inactive
18,CC1(C)CON(Cc2ccccc2Cl)C1=O,inactive
